Experimental data: PubChem BioAssay AID1159506 (National Center for Advancing Translational Sciences (NCATS), 2015)
Whole data set: some 59,000 sequences, median the read-out near -0.00055, cut for the lowest 2% near -2. This is one part of a sample in which the lowest values are shown more often than they occur.

experiment: Identification of proteins required for the processing of the EWS-FLI1 nascent transcript; settings: TC32 Ewing sarcoma NR0B1-luc vs CMV-luc (EWS-FLI1 target promoter against control promoter), 48 h; screened at 20 nM (by protocol);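 note: robust z of luciferase light less the median z of siRNAs with the same seed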
In short: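 Three siRNAs per gene, each in a separate well at 20 nM, were transfected into TC32 cells bearing either reporter construct. Luminescence was measured two days on, and per-gene comparison relied on seed-corrected Z values.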

Sequence | seed-corrected z-score
UGUCAUAUGGGCUUGCUCC against CEP250 | -0.255
UAAGAUAUGAACUCUGACG against ZNF234 | 0.548
UCAGGAUCAAAAUCCAGUC against LTV1 | -2.94
AAAUCGUUAGUUGAGGAGC against USP53 | 0.292
UAAAGUAAAGAUGUCUUCC against NPIPA1 | 0.0914
AAGUUUUCCAACGUACUCU against IL4 | 0.239
UCCGUUCACAUUCAGGAUC against SLC6A16 | -0.88
UUGACUAUAAGUGCGUCUC against KMT2E | -2.36
UUUGAGCUUUCCUUAUUCC against CEP97 | 0.381
AAUGAUGAAUCCACCUUCG against ARMC10P1 | -0.435
UAUAGAGCUGCCGUCUCCG against ESRP2 | -0.989
UCAAUCAUCCGUGAGUUGC against WBSCR22 | 0.315
UGAUGAGCGAGAAGGUACC against DLL4 | 1.41
AUCGGCAAAGUAAUUCUGG against NECAB3 | 0.533
UCACGAACAUGUUGCAAGG against KRIT1 | -0.0242
AAUGUUUCAAGAAGCUGCU against MED9 | -1.82
AUUCCUGACAUUCACAUGC against ZNF439 | 0.169
UUAUCAAUUAGAGGAUAAC against B3GALNT1 | 0.214
UCUGUUUUCAGGUGCAUCC against AHRR | -0.835
AGCUGCUAAACUUUCAUCC against JAKMIP2 | -2.59
UGUCCAUAAACAGUAAAGG against ZNF30 | -2.51
UUUAAUGUAACUCCCACUU against DLGAP2 | 0.4

Sequence | seed-corrected z-score
UUGCGAACAAUAGGGUUAG against PZP | -0.222
UAUUUAUCUAGGCACUUCU against CENPT | 0.523
AAAGGUAGAAAGAAGGACU against ZDHHC8P1 | -0.722
AAAGCUAUUAUCAUGUAGG against SLC35B3 | 0.789
UAGGCAAAAACAGUCCACC against B3GNT8 | -0.0844
UGGGAUACCCUCCUUGUCU against UBA52 | -2.1
AAAGAGGAAACGGUAGGCC against JAGN1 | -2.67
UUGAGUUCCAAGAGGACCC against TPBG | 0.978
AUUCUUAUCCCAGCGGAGC against PGM2L1 | 0.162
UAGUUGUUCAGCGAGGUCC against CEP250 | -0.0255
AAUGGAACAACAGCGGUCC against ZNF217 | -0.315
UCAAUUACACCCUCAUUUG against SRSF6 | -2.18
UGACGUACAGGUUAGCAUC against ELAVL3 | 0.583
UUGGGUGCAAGAAUGUCCA against CHTF18 | -2.47
UUCUGUAUCUGCUCCUUGU against PFDN2 | 1.09
UAUGUGCUUACUAGGGUCA against SSR3 | -0.244
UCAGGGCUCAGACAGGACU against TSC22D3 | -2.02
UUUCUUAUCUCUGUUGUUC against CRCP | 0.4
AAAGCCAGGAGUUCCGCUG against GNG8 | -0.7
UCUUGUCUACUAUCACUGC against PRR13 | 1.15
UACUUUUGAUGCACUAGUC against ETAA1 | -1.14
UAUUUAUUGCGAGAAUCAG against CLCN4 | -3.96

Sequence | seed-corrected z-score
AGUUCGAUUAGCUAAGGCC against SYNRG | -0.0555
UGAAAUUCCCGUAGAGUUC against CA11 | -0.176
UUAGAGUAAGUAAAUAUCC against RPS18P5 | -0.219
AGCAUUGUAAGUGACGUGC against KCNN2 | -2.24
UAGCUGUUCCUUGUAGUUG against NABP1 | 0.675
UUAUCUUGCAGCAAAGCAC against LYZ | -1.35
UAGGGUGAGUCAAUAAUGG against CSTF2T | -0.0525
UAGCGGGUCUCAUCAAAGC against HGFAC | 1.53
UUUCUUAACUGAGUUCCUC against BMF | -0.0574
UCUCGUUUAUCUACAUCUC against AUTS2 | 0.181
UCACUGUUUACUUAGCGCU against HIST1H2BJ | 1.62
AGUGGAUACAUAGCUGUCU against ZBTB45 | -0.6
UUCGUUUCGUCUCUUCUAG against ESCO1 | 1.44
UAUUUACCAGGCUCUGUGG against FAM47A | 0.667
UCAAUUGAUUCCUCAAUUC against MCM6 | 0.575
UUACGAAUGACAUCCUUUG against CKAP5 | -2.84
ACCGUGCCCAGCAUACAUC against LOC541473 | -4.77
UGGAAUAUAAAACCCGUGC against FUNDC2P2 | -0.0349
UUAGCUGUGAGUGCUUUCC against TNFRSF11A | -2.35
AAAACUUCAAAUACCAUGC against SRPK1 | -1.05
UACAUAGUAAACUCGCCCG against ITCH | 0.22
UAGCAUGAAACUUUUGUUG against STK35 | 0.199
